Env fusion inh – inhibitors of HIV-1 Env-driven cell-cell fusion, primary screen, HeLa-JRFL effector, CEM21 target cells, luciferase | 360,000 compounds, 1.1% hits | inhibition, % at 12.3 µM | AID 651610, 2012;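 active means mean replicate inhibition score of at least 50 and every replicate individually at or above 50; inconclusive means only one of the two criteria met; inactive means mean below 50 and not all replicates reaching 50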;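 further: 0% = plate neutral controls and 100% = maraviroc near 300 nM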
EWS-Fli block – EWS/Fli-driven NR0B1 reporter inhibitors, primary screen, A673 cells, NR0B1 luciferase, luminescence, MLPCN library; 350,000 compounds, 0.67% hits; inhibition, % at 12.6 µM; viability-normalised;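 active means mean inhibition of at least 50% after viability correction, with every replicate also passing that limit; inconclusive means mean reaches 50% but only one of two replicates passes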;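 further: firefly luciferase signal divided by Alamar Blue viability fluorescence both relative to DMSO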
PAX8 inh HTS – inhibitors of PAX8-driven TPO luciferase reporter, primary screen, RMG-I cells, single concentration; 360,000 compounds, 1.2% hits; inhibition, % at 12.6 µM; SteadyGlo, 24 h;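 active means mean replicate inhibition at least 60% with every replicate also reaching 60%; inconclusive means only one of the two criteria is met; inactive means mean below 60% and not all replicates reaching 60%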;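 further: luciferase light reporting Pax8 driven TPO promoter activity; plate controls were median of neutral control wells for no effect and mitoxantrone controls for full effect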
FXN GAA850 act – FXN promoter activators, primary screen, cell-based, luciferase luminescence, HEK293 lucGAA850 | AID 540364, 2011 | HEK293 lucGAA850 FXN promoter luciferase reporter, 24 h; percent of 10 µM SAHA response | activation, % at 6 µM | 360,000 compounds, 0.56% hits;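 active means activation above the average of all compounds screened plus 3 SD, cutoff fixed separately per campaign, cut at about 7.5% in these data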;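 further: 0% = DMSO wells and 100% = 10 µM SAHA wells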
CFTR F508del cor – F508del CFTR correction, initial screen, CFBE line, single point; AID 720511, 2013; 350,000 compounds, 0.36% hits; CFBE cells, YFP halide quenching; stimulated with forskolin plus potentiator P3; % fluorescence drop versus neutral controls; activity (quench increase), % at 7.58 µM;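 active means mean added fluorescence quench of at least 8% versus neutral control, with both replicates also reaching 8%; inconclusive means only one of the mean or replicate conditions met; inactive means mean below 8% and not both replicates reaching 8%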;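 further: cells transiently co-express mutant CFTR-F508del with the halide-sensitive YFP; corrector assay measuring rescue of mutant channel to the surface after 24 h compound exposure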
GAA30 FXN cntr – GAA30 FXN promoter activators, confirmation, counter-screen for GAA850 frataxin promoter activator project, cell-based, luminescence, HEK293, lucGAA30, triplicate; shares compounds with FXN GAA850 act; HEK293 lucGAA30 FXN promoter luciferase, 24 h; DMSO = 0%, 5 µM ipriflavone = 100%; 1,900 compounds, 66% hits; activation, % at 6 µM;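 active means mean activation above the mean of solvent-only control wells plus 3 SD, cut at about 22% in these data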;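 further: counterscreen of GAA850 promoter hits where activity marks nonselective or luminescence artifacts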
FXN GAA850 conf – FXN GAA850 promoter activators in reporter cells, confirmation, cell-based, luminescence, HEK293 lucGAA850, triplicate; activation, % at 6 µM; 1,900 compounds, 86% hits; HEK293 lucGAA850 FXN promoter luciferase reporter, 24 h; 100% = activation by SAHA; shares compounds with FXN GAA850 act;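 active means mean activation above a set limit taken from the primary screen, cut at about 8% in these data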;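 further: 0% = DMSO wells and 100% = 10 µM SAHA wells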
The depositor's hits bear a star; ? = inconclusive; / = no result shown; [ ] = remark or other dose. Hits are enriched below; roughly 2.5% of the tested compounds scored in any of these assays.

SMILES	Env fusion inh	EWS-Fli block	PAX8 inh HTS	FXN GAA850 act	CFTR F508del cor	GAA30 FXN cntr	FXN GAA850 conf
Cc1nc(-c2nc(-c3c(C(=O)NNC(=O)c4ccc(Cl)cc4)noc3C)cs2)cs1	12.5	-4.2	19.4	1.1	4.4	/	/
COc1cccc(Nc2nc(C(N)CCc3ccccc3)cs2)n1 (centres undefined)	70.3*	25.4	20.5	8.3*	0.5	-4.4	7.7*
Cc1nc(-c2nc(-c3c(C(=O)NN)noc3C)cs2)cs1	-16.3	-3.4	-93.3	8.3*	/	87.9*	26.8*
Cc1noc(C)c1S(=O)(=O)Nc1ccc2c(c1)C(=O)N([C@@H](C)CO)C[C@H](C)[C@H](CN(C)Cc1ccc(C(F)(F)F)cc1)OCCCC[C@@H](C)O2	17.9[16.7 µM]	/	36.4	/	2.6	/	/
Cc1cc(C)cc(N2C(=O)CS(=O)(=O)C2c2cccc([N+](=O)[O-])c2)c1 (centres undefined)	4.2[16.7 µM]	-11.3	-1.6	/	0.0	/	/
O=C(NC1CCCCC1)N[C@@H]1CC[C@@H](CCNS(=O)(=O)c2ccc(Cl)cc2)O[C@H]1CO	-8.1[16.7 µM]	-0.2	11.4	/	-2.6	/	/
COC(=O)[C@H](C)NC(=O)NCc1ccccc1F	/	/	/	9.4*	/	18.4	6.4
CCCc1nc2ccccc2c2nc(N)nn12	-12.3	/	/	8.5*	/	15.6	7.3
Cc1noc(C)c1NC(=O)Nc1ccc2c(c1)C(=O)N([C@@H](C)CO)C[C@@H](C)[C@@H](CN(C)C(=O)C1CCCCC1)OCCCC[C@@H](C)O2	-176.9[16.7 µM]	6.2	-8.9	/	-0.1	/	/
O=C(O)c1ccc(N/N=C/C(Br)=C/c2ccccc2)cc1	-128.9	-78.7	-21.2	10.0*	-5.5	81.8*	35.9*
c1cncc(-c2nc3ccccc3s2)c1	-32.6	-84.0	-166.9	7.7*	0.1	86.3*	27.6*
CC(=O)c1ccc(NC(=O)CSc2nc(N)c3cc4c(nc3n2)CCCC4)cc1	/	-71.3	24.1	7.7*	-3.6	100.7*	27.4*
COc1ccc(S(=O)(=O)Nc2ccc3c(c2)C(=O)N([C@@H](C)CO)C[C@H](C)[C@H](CN(C)C(=O)Nc2ccc(C(F)(F)F)cc2)OCCCC[C@H](C)O3)cc1	11.3[16.7 µM]	11.9	50.2	/	3.1	/	/
OC[C@H]1[C@H](c2ccc(C#Cc3ccccc3)cc2)[C@@H]2CN(Cc3cncnc3)CCCCN12	/	-20.2	5.1	/	-2.2	/	/
Cc1oc(-c2ccccc2F)nc1CN1CCC(C(=O)NCc2cccnc2)CC1	-33.6	/	/	4.3	/	/	/
CCCC(=O)Nc1ccc2c(c1)C(=O)N(C)C[C@H](OC)[C@@H](C)CN(C(=O)C1CCCC1)[C@H](C)CO2	7.4[16.7 µM]	-10.8	-7.1	/	1.5	/	/
CCCNC(=O)[C@H]1[C@H](CO)[C@H]2Cn3c(cccc3=O)[C@H]2N1CCC(F)(F)F	/	-0.2	-11.0	/	-0.7	/	/
O=C(C[C@H]1C[C@@H]2c3cc(NC(=O)CC4CC4)ccc3O[C@@H]2[C@H](CO)O1)NCc1ccncc1	-1.4[16.7 µM]	-7.0	4.2	/	-3.2	/	/
COc1ccc(C(=O)O)cc1S(=O)(=O)Nc1cc(C(F)(F)F)ccc1N1CCCCC1	-6.8	-3.2	-29.7	-1.5	-1.4	/	/
C[C@H]1CN([C@@H](C)CO)C(=O)Cc2cc(NS(=O)(=O)c3cn(C)cn3)ccc2O[C@H]1CN(C)Cc1ccc(-c2ccccc2)cc1	5.7[16.7 µM]	-22.7	/	/	-1.5	/	/
CCCNC(=O)N1[C@H](C#N)[C@H](c2ccccc2-c2ccc(F)cc2)[C@@H]1CO	/	7.2	0.8	/	0.0	/	/
CC(C)c1nnc(NC(=O)CCS(=O)(=O)c2ccccc2)s1	5.4	-8.2	?	-0.2	3.4	/	/
COc1ccc(CNC(=O)C[C@@H]2C[C@H]3c4cc(NC(=O)NC5CCCC5)ccc4O[C@H]3[C@@H](CO)O2)cc1	/	-1.4	/	/	5.6	/	/
CCNC(=O)C[C@@H]1CC[C@@H](NS(=O)(=O)c2ccc(C)cc2)[C@@H](CO)O1	11.3[16.7 µM]	6.2	-4.8	/	1.6	/	/
COc1cccc(NC(=O)c2nc(S(C)(=O)=O)ncc2Cl)c1	-7.5	59.1*	11.3	49.5*	-5.3	69.0*	26.9*
SMILES	Env fusion inh	EWS-Fli block	PAX8 inh HTS	FXN GAA850 act	CFTR F508del cor	GAA30 FXN cntr	FXN GAA850 conf
COc1cc2c(cc1OC)-c1nnc(-c3cccs3)n1C(C)(C)C2	-7.2	4.7	14.0	13.3*	1.3	7.6	8.2*
Cc1cc(C(=O)Nc2sc(C)c(-c3ccc(F)cc3)c2C(N)=O)no1	/	/	/	8.4*	/	105.8*	31.0*
Cc1c(C(=O)Nc2ccccc2)csc1-c1ccccc1	/	/	-79.2	8.5*	/	112.5*	28.6*
C[C@@H]1CN([C@@H](C)CO)C(=O)c2cc(NS(C)(=O)=O)ccc2O[C@@H](C)CCCCO[C@@H]1CN(C)Cc1ccc2c(c1)OCO2	-29.8[16.7 µM]	0.2	3.4	/	-1.9	/	/
CCCCCC(=O)N/N=C(\C)c1ccccn1	17.1	/	/	-3.4	/	/	/
COc1ccc(C2=Nn3c(nnc3-c3cccnc3)SC2)cc1OC	-9.5	/	/	14.6*	/	31.5*	19.9*
O=c1oc(-c2ccc(O)c(O)c2)cc2cccc(O)c12	/	49.0	/	13.2*	-0.7	129.2*	45.6*
COc1cc(CNc2ccc3[nH]c(=O)[nH]c3c2)ccc1OCc1ccccc1F	-8.5	-21.6	-32.0	7.7*	-0.7	33.4*	19.7*
O=C(N/N=C/C(Br)=C\c1ccccc1)c1ccc2nc[nH]c2c1	-57.0	/	17.5	8.5*	/	37.9*	18.6*
C[C@@H](NC(=O)c1coc(=O)c(Br)c1)c1ccccc1	/	/	/	8.8*	/	-9.7	5.2
C[C@H]1CN([C@@H](C)CO)C(=O)c2cc(C3=CCCC3)cnc2O[C@H]1CN(C)S(=O)(=O)c1cn(C)cn1	7.4[16.7 µM]	-20.9	11.5	/	-0.1	/	/
O=C(Nc1ccc(Cl)c(Cl)c1)C1=Cc2ccccc2OC1	/	/	/	9.1*	/	85.9*	34.5*
O=C(N/N=C/C(Br)=C/c1ccccc1)C1CC1	-19.4	-52.0	13.9	8.2*	-1.8	80.8*	31.5*
Oc1ccc(Nc2ccnc3cc(Cl)ccc23)cc1	25.1	-0.7	-4.6	10.2*	2.6	38.9*	10.9*
CCOC(=O)c1sc(NC(=O)CCN2CCCCCC2)c(C(=O)OCC)c1C	-15.9	7.6	-32.8	10.4*	0.2	14.8	7.0
O=C(N/N=C/C(Br)=C/c1ccccc1)C(O)c1ccccc1 (centres undefined)	-8.7	-17.9	52.8	5.9	-0.1	/	/
CC(C)CNC(=O)c1ccccc1NC(=O)c1ccccc1N(C)S(=O)(=O)c1ccccc1	77.8*	11.6	8.3	13.2*	1.7	11.5	2.5
COc1ccc(N2C(=O)N3[C@H](c4ccc(Cl)cc4)[C@@H]4C(=O)N(C5CCCCC5)C(=O)[C@@H]4[C@]3(Cc3ccc(Cl)cc3)C2=O)cc1	87.7*	-15.6	-20.4	7.9*	2.5	31.3*	12.0*
CN(C)c1ccc(N=Nc2ccccc2C(=O)OCC(=O)Nc2ccccc2C(F)(F)F)cc1	-9.4	-23.8	11.6	7.6*	-0.5	72.6*	23.3*
